In PubChem BioAssay AID1508600 (Functional Genomics Laboratory (NCATS/FGL), 2020):
Screen size: about 53,000 sequences; about 3,700 (7%) were called active.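 How the source made its calls: active means gene knockdowns whose robust z-score for IL-1 alpha signal is at least 2 or at most -2, so actives lie on both sides; inactive means the rest.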 The sample as a whole holds a higher share of actives than the screen did.

assay: Components of the Cytosolic LPS Sensing Pathway: Gene Identification via Genome-wide siRNA Screen; settings: RAW264.7 macrophages, IL-1a HTRF, actives lie on both sides, screened at 100 nM (by protocol), cells primed 5 h with Pam3CSK4 first;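 further: robust z of the log signal after scaling to non-targeting control siRNA wells of the plate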
In short: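 Mouse macrophage line RAW264.7 is transfected with siRNA (100 nM final), grown 48h, primed with TLR ligand Pam3CSK4 5 h and given intracellular LipidA 24 h. IL-1a in supernatant is read by HTRF and viability by luminescence.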

z-score, inactive:
GGCGUGAACCAAACAGACUTT against Calcrl -0.604
GGAACAAAAACCAUUGUGATT against Gng7 -1.49
GCACAGGUGAGCUCUUUGATT against Nudt10 -1.12
CCGCUCUUUUACAGCUGGATT against Rsl1d1 1.99
GUCCUGGAAGAAAUGAGAATT against Ifna4 0.781
UGAUAGUCUCCACUAAAUUTT against Gm4884 -0.265
GCCAAUCUGGUGAUACUUCTT against Vmn1r71 -1.64
GGAACUUCACUUUUAACACTT against Il33 -0.534
GCAGGAAUGCGGUAUAAACTT against Inpp5f 0.707
CCAAUGCAAUGUUAGCUUUTT against Tas1r3 0.898
GGAGCAAGGCUACAUUUUUTT against Itih3 1.36
CGUGUUGUACUACGUAUAUTT against Abtb1 -0.172
CCCUCAUACCGCUUAGAACTT against Tctex1d4 -0.786
GGAUACUCGGGAUCUAGUATT against Anxa11 -1.44
GCAAAACCCAACAACUCUGTT against Lig3 1.05
GGCAGAGAUGGUGUUGAUGTT against Col1a2 -0.342
GGUACAAACUCUCCCUAGATT against Ube2c -1.29
GGACUACAUGGAUGCCAUGTT against Prkrip1 0.482
CGAAGUGAGAAUUGAAUUUTT against Zp2 1.51
GGGCAUGCUGCUUAUUGUGTT against Slc5a4b -0.8
GGUACGACUUGGAAGAAAUTT against Rock2 -0.415
GCUAAACUCCACCAAGACATT against Grid2ip 0.338
GGAAAGACACAGAUAAUAATT against Arvcf -1.28
CGGCCUUCAUCUGCCUUUUTT against Olfr1222 0.475
GGGACCUCCAUCGUAUUUGTT against Slc29a4 0.71
GGAUUCCAAUUUUAUUCCATT against Brca1 1.57
CGAUACACUGGUGCCCUAUTT against Tmem201 -0.158
GGCUAGCUACACAGUCUCATT against Plscr2 0.376
GCGAUAUUAACUAUGGAGATT against Gpr149 -0.601
GGAUUAAUCAAACUGAGAGTT against Lrrtm2 -1.24
GGAGUGAAAUUUACUGGGUTT against Hdgfl3 1.28
GGACCUUUUGUCUAUAAUGTT against Arl4c 0.759
GGGUAUCAGUGCCUUCCUGTT against Acads -1.05
GCGUUUGGGCCGGAAGAAATT against Smo 0.57
AUUGUAGCAGUGAAUUGGATT against Pdia6 -0.121
GGUCAUUUUGGGAUAUCAGTT against Lman1 -1.19
GGAAGUCAUUAUGUGAUCCTT against Nfyb -0.404
GGCUAAAAUAAAGAAGAAGTT against Cfap100 0.00546
GCCAGAAGUGAAAAUCGAATT against Fkbp14 0.509
CCCGAGAAUACACCAUCAATT against Rpl31 0.347
GGGAUUUUGUACAUUUUUGTT against Egln3 1.51
GGAGAAAAAGGGAAAGAAUTT against Dlx4 0.0644
GGCACUGGCAGGAAAUUACTT against Alg6 -1.52
GGCAGCACCAUCGUCUAAUTT against 4930432E11Rik 0.622
GGAGAAAGCAAGGAUAAUCTT against Rgs20 0.562
GGAUGAUUAUUGGAGCUAUTT against Vtn 0.128
GCAAUAAGGGCAUUAUAAATT against Wdhd1 -0.407
GCCGUUUGGUUUCGAACUUTT against Mboat2 1.17
GGAUCCACAGUCAUUCAGATT against Sike1 1.13
CGGAUUCGUCUGUUUUCUGTT against Ddi2 1.97
GGAAGAAUCUGUUACUUUUTT against Rad1 -0.693
GCUCUUUCUAGCCCUUCCCTT against Spry3 -0.915
CCGGGACAUAGAGGAAAUUTT against Cabp1 -0.113
GGUCAACUAGCAGAAACCATT against Adgrv1 -1.84
GGAGAUGAAAUCUACAAAUTT against Igfbp1 -0.592
GGCCUUUGUAGUAUCCCAGTT against Nudt16 -0.709
GCUGGAUCCAUCUAAUUGCTT against Klhl12 0.0684
GGAAAUGGCCUCCAUGAGATT against Krt14 0.734
GGCUGUGAGAACGAUGCAATT against Fam151a -1.08
GCCCUGUUUACACCUCUGATT against Sec23a -1.38
UAGGAACGCACCCAUACAATT against Fam89b 0.555
GCCAAUACACGUCUACUGATT against Gm1553 -0.0632
CCCAUGGGCAGAUGAAAGCTT against Olfr1441 -0.482
GGACUUUUCAUUUGAAGCATT against Gar1 1.03
GGAUCCAGAAGAGCAUCUCTT against Sap30 -0.33
GCCUCAUUUGAUCAAUGUCTT against Actr2 1.86
GGUGAAAGAGAAGACUGAATT against Aimp1 -0.418
GGUAUAGCUACCAUUUUUCTT against Ggct -1.05
GCUCUAAAACUGUGUACUCTT against 4930579K19Rik -0.167
GGGUCCUCUUUAAAAGGCUTT against Smc6 -1.1
GGUUUCGUACCAUGAAACATT against Stx2 -0.147
CCAGAAUACUGGGAUACAATT against B4galnt3 -0.577
GGUAUACCACUAUUCUCACTT against Olfr649 0.705
GCUCAAGGACUUACGCAACTT against Zfp668 -1.61
GGACGUAGCUAUGGAGGAUTT against 1810009A15Rik -1.83
GGAUACCUAGUUCUUAGUUTT against Mageb18 0.151
UUAGCCACUCAUUGUUCCATT against Olfr1303 -0.133
GCAAAACUGAACAAAGUACTT against Xirp2 0.658
CGAGAAUUACAGACACUUGTT against Noc4l 0.962
GGACACCUACUUGGUAUUGTT against Epor -0.632
CCUGAUAUUCAUGACCAAATT against Wasf2 -0.0177
CCCUAAAACCAAAUGUACATT against Tet2 1.7
GAUCCUGCAUCUUUAGUGUTT against Ascl1 -0.0831
CGUACAUCGUCGAGAUUUUTT against Rims1 0.839
GCCAAAUAAUCUGAAAGCCTT against Rpl28 0.309
GGACCAGAAACGCAUGCUUTT against Maml3 -0.762
GCUUUCACUAAUCAGUACATT against Setd5 -0.0813
GGGAACCUCACCAUUAUCATT against Olfr769 -0.413

z-score, active:
CCUUAUUUAGCUAAGCAGATT against Ran -2.95
GGAACAGAAAACCAUAUAATT against Snx29 -2.54
GCCCAGAAAUAUAAUCAAATT against Bub1 2.17
GGAGGAAAAUGAUGGAGAGTT against Lysmd1 2.28
GGUCACGAUUCUGUCAGACTT against Ctnnal1 3.57
GGGAUGCAUCAAAAUACAATT against Pdk3 4.82
GGAACGUACAGGAUAAUCUTT against Krt79 4.28
GGAUCAUUUACAUUCAUACTT against Alg12 -2.6
GGUCAAGGUAGGCAAUGAATT against Stau2 -2.32
CCCAUCAAUAUCAUAUCCATT against Car7 -2.34
GGCAUGUAAUGAAUUCACATT against Pbx3 -2.14
GCCUCGAUUGGCCACAUUUTT against Atp5l 4.61
GGCUAAAGGAAACUCACCUTT against Duoxa2 -3.33
GGCCUUGUAUGAAUUAUUUTT against Sqle 2.18
CCUUAUUUUACGGAACUGCTT against Olfr1018 2.11
GGUUUGAUCUCAUUUUCCUTT against Mcm4 2.92
GGAGCAGAAUGAGAAGACUTT against Marchf8 2.16
GGGUCAUUGGUAGCAACGATT against Oas1g -2.9
GCGCAAGCCGUAUUCGAAGTT against Hoxc12 2.95
GGGCAGCAUCGGACUAAAUTT against Agtr1a 2.35
